Test systems include T-47D breast; BT-549 breast; MDA-MB-435 melanoma; SW-620 colon; MCF7 breast; HCT-116 colon; HCC-2998 colon; KM12 colon.
What all share (test): NCI-60 one-dose screen, 48 h (100 = growth as untreated, 0 = no growth, -100 = all killed)
Common to all, as to details: 10 µM unless noted

The panel holds about 83,000 compounds, 20% with a hit somewhere; the sample as a whole holds those more often.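 Method: cells in 96-well plates; compound added at one concentration; 48 h incubation; percent growth measured; values under 10 scored active.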 Unmarked numbers belong to inactive results. Active and inactive are the calls of the source.

In the case of `CCOS(=O)(=O)c1ccc([N+](=O)[O-])cc1`, the growth was 101% in the test with T-47D breast; 111% in the test with BT-549 breast; 107% in the test with MDA-MB-435 melanoma; 119% in the test with SW-620 colon; 103% in the test on MCF7 breast; 106% with HCT-116 colon. The growth with HCC-2998 colon is 104%; in the test on KM12 colon, 108%.
As for `O=c1cc(Cl)nc2ccccn12`, the growth in the test on T-47D breast was 103%; with BT-549 breast, 107%; with MDA-MB-435 melanoma, 108%; in the test with SW-620 colon, 105%; in the test on MCF7 breast, 91.4%; in the test with HCT-116 colon, 99.6%. Also, the growth with HCC-2998 colon is 102%; in the test on KM12 colon, 96.6%.
For the compound `Cn1c2ccccc2c2nnc(NCCCCO)nc21`, the growth in the test with T-47D breast was 76.5%; in the test with BT-549 breast, 101%; in the test on MDA-MB-435 melanoma it was 110%; with SW-620 colon it was 93%; in the test with MCF7 breast it was 59.2%; in the test with HCT-116 colon, 90.1%. Moreover, the growth in the test with HCC-2998 colon was 98%; with KM12 colon, 94.8%.
In the case of `Cc1c(Cl)cccc1N=C=S`, the growth is 107% in the test on T-47D breast; 87.9% in the test with BT-549 breast; 106% with MDA-MB-435 melanoma; 114% in the test on SW-620 colon; 97.5% with MCF7 breast; 95.2% in the test with HCT-116 colon. In addition, the figures for the growth in the test on HCC-2998 colon and in the test with KM12 colon were 92.9% and 108%, respectively.
On to `CCCCCCCCCCCCCC/C=C\C(CC(=O)O)C(=O)O` (configuration not stated), for which the growth in the test on T-47D breast was 115%; in the test on BT-549 breast it was 116%; in the test on MDA-MB-435 melanoma, 126%; with SW-620 colon, 103%; in the test on MCF7 breast, 105%; in the test on HCT-116 colon it was 103%. The growth in the test on HCC-2998 colon is 102%; in the test on KM12 colon, 103%.
Turning to `CC(=O)c1cccs1`, the growth with T-47D breast was 90%; in the test on BT-549 breast it was 97%; in the test with MDA-MB-435 melanoma it was 109%; with SW-620 colon, 108%; in the test on MCF7 breast, 94.6%; with HCT-116 colon, 97.4%. The growth with HCC-2998 colon is 98.4%; with KM12 colon it was 102%.
With `Nc1ncnc2c1ncn2C1OC(CO)C2OC21` (configuration not stated), the growth in the test with T-47D breast is 84.7%; in the test on BT-549 breast, 110%; in the test on MDA-MB-435 melanoma, 111%; in the test on SW-620 colon it was 99.5%; in the test with MCF7 breast, 93.6%; in the test with HCT-116 colon, 108%. Further, the values for the growth with HCC-2998 colon and with KM12 colon were 105% and 109%, respectively.
Take `COc1ccc(C(=O)C(=O)c2ccccc2)cc1`: the growth is 104% in the test with T-47D breast; 112% with BT-549 breast; 95.1% in the test on MDA-MB-435 melanoma; 100% in the test with SW-620 colon; 103% in the test on MCF7 breast; 105% in the test on HCT-116 colon. Further, the results for the growth in the test on HCC-2998 colon and in the test on KM12 colon were 104% and 102%, respectively.
`NNC(=O)N/N=C1\C(=O)N(c2nccs2)C(=O)C(=O)C1c1nc2ccccc2s1` (configuration not stated): the growth with T-47D breast was 77.1%; with BT-549 breast, 99.1%; in the test on MDA-MB-435 melanoma it was 109%; in the test on SW-620 colon it was 96.1%; with MCF7 breast, 98.5%; with HCT-116 colon, 88.7%. For the same compound, the growth with HCC-2998 colon was 93.2%; in the test with KM12 colon, 100%.
On to `Cn1c(=O)c2nc3c(=O)n(C)c(=O)n(C)c3nc2n(C)c1=O`, for which the growth was 91.1% with T-47D breast; 100% in the test with BT-549 breast; 112% in the test on MDA-MB-435 melanoma; 99.8% in the test with SW-620 colon; 93.8% in the test on MCF7 breast; 92.1% in the test with HCT-116 colon. For the same compound, in the test on KM12 colon, the growth was 109%.
Turning to `CCCCCCCCCCCCSC1=C(Cl)C(=O)C(OC)=C(OC)C1=O`, the growth in the test with T-47D breast was 14.1%; with BT-549 breast, 58.3%; in the test with MDA-MB-435 melanoma, 25.9%; with SW-620 colon, 27.5%; with MCF7 breast it was 6.48% (active); in the test on HCT-116 colon, 16%. The growth in the test with KM12 colon is 24.4%.
For the compound `NNc1ncnc2nc[nH]c12`, the growth in the test with T-47D breast was 62.2%; in the test on BT-549 breast it was 85%; in the test on MDA-MB-435 melanoma, 51.3%; in the test with SW-620 colon it was 41.6%; in the test on MCF7 breast, 33%; in the test on HCT-116 colon, 24%. Besides, the growth in the test on KM12 colon was 46%.
Turning to `S=C=Nc1ccc2ccccc2c1`, the growth was 108% in the test on T-47D breast; 96.2% in the test with BT-549 breast; 101% in the test with MDA-MB-435 melanoma; 105% in the test on SW-620 colon; 101% in the test with MCF7 breast; 103% with HCT-116 colon. The growth in the test with KM12 colon is 104%.
Consider `COC(CCCl)c1ccc(Cl)cc1` (configuration not stated), for which the growth is 98.1% in the test on T-47D breast; 102% in the test with BT-549 breast; 107% with MDA-MB-435 melanoma; 100% with SW-620 colon; 99% with MCF7 breast; 103% with HCT-116 colon. The growth with HCC-2998 colon is 106%; in the test on KM12 colon, 102%.
Consider `COc1nc2ccccc2s1`, for which the growth was 99.2% in the test with T-47D breast; 90.6% with BT-549 breast; 105% with MDA-MB-435 melanoma; 93% in the test with SW-620 colon; 87.8% in the test with MCF7 breast; 103% in the test with HCT-116 colon. Further, the growth with KM12 colon is 102%.
Take `C/C=C/C1OCC(CC)C(CCC)O1` (configuration not stated): the growth is 107% in the test on T-47D breast; 108% in the test with BT-549 breast; 107% with MDA-MB-435 melanoma; 105% in the test on SW-620 colon; 95.8% in the test with MCF7 breast; 103% in the test with HCT-116 colon. The growth with HCC-2998 colon is 124%; with KM12 colon, 102%.
Regarding `CC(=O)OCC1OC(n2cnc3c(=S)nc(N)[nH]c32)C(OC(C)=O)C1OC(C)=O` (configuration not stated), the growth in the test with T-47D breast is 54.4%; with BT-549 breast, 79.4%; in the test on MDA-MB-435 melanoma, 99.3%; in the test with SW-620 colon, 82.9%; in the test on MCF7 breast, 60.7%; in the test on HCT-116 colon, 43.3%. Moreover, the growth in the test on KM12 colon is 86.3%.
Take `O=C(c1ccc(Cl)cc1)N1CCCCC1`: the growth with T-47D breast was 91.5%; in the test with BT-549 breast, 105%; with MDA-MB-435 melanoma, 101%; in the test on SW-620 colon, 99.8%; in the test on MCF7 breast, 92.9%; in the test with HCT-116 colon, 99.9%. Moreover, the growth in the test with KM12 colon is 106%.
With `O=C(NC(=S)N1CC=CCC1)c1ccccc1`, the growth in the test on T-47D breast was 110%; in the test on BT-549 breast it was 93.6%; with MDA-MB-435 melanoma it was 109%; with SW-620 colon, 103%; in the test on MCF7 breast it was 101%; in the test on HCT-116 colon it was 102%. In the test on KM12 colon, the growth was 112%.
In the case of `C/C(Cc1ccccc1)=N\O`, the growth was 117% in the test with T-47D breast; 107% in the test with BT-549 breast; 98.3% with MDA-MB-435 melanoma; 98.4% with SW-620 colon; 107% in the test on MCF7 breast; 101% with HCT-116 colon. The growth in the test on KM12 colon was 103%.
`CCOC(=O)/C(C)=C\c1ccc(OC)c(OC)c1`: the growth is 90.2% in the test on T-47D breast; 89% in the test with BT-549 breast; 102% with MDA-MB-435 melanoma; 106% in the test on SW-620 colon; 101% in the test on MCF7 breast; 94.2% with HCT-116 colon. For the same compound, the growth with KM12 colon is 102%.
On to `CCCCCC/C=C\CCCCCCCCCc1cc(O)cc(OC)c1O`, for which the growth is -61.8% (active) in the test with T-47D breast; 3.38% (active) with BT-549 breast; 13.3% in the test on MDA-MB-435 melanoma; 14.9% in the test on SW-620 colon; 6.81% (active) with MCF7 breast; 5.45% (active) in the test with HCT-116 colon. The growth with KM12 colon was 12.5%.
As for `C=C1C(=O)C2CCC1C2` (configuration not stated), the growth is 98.7% in the test with T-47D breast; 93% in the test on BT-549 breast; 105% in the test with MDA-MB-435 melanoma; 101% in the test on SW-620 colon; 109% in the test with MCF7 breast; 105% in the test on HCT-116 colon. For the same compound, the growth with KM12 colon is 96.5%.
For `CCC(=O)C1C(=O)c2ccccc2C1=O`, the growth is 113% in the test on T-47D breast; 103% in the test with BT-549 breast; 104% in the test on MDA-MB-435 melanoma; 113% in the test with SW-620 colon; 105% with MCF7 breast; 107% with HCT-116 colon. Besides, the growth in the test on KM12 colon is 105%.
Turning to `CCOP(=O)(NC(c1ccccc1)c1ccccc1)OCC`, the growth was 90.4% in the test on T-47D breast; 105% in the test on BT-549 breast; 110% in the test with MDA-MB-435 melanoma; 103% in the test with SW-620 colon; 92.7% with MCF7 breast; 93.8% in the test with HCT-116 colon. The growth in the test on HCC-2998 colon is 110%; in the test on KM12 colon it was 114%.
